{"source": "PubChem BioAssay AID504452", "about": "(The Scripps Research Institute Molecular Screening Center, 2011)", "biological_target": "Peroxisome proliferator-activated receptor gamma (Homo sapiens) (UniProt P37231)", "sequence (P37231 whole entry, looked up)": "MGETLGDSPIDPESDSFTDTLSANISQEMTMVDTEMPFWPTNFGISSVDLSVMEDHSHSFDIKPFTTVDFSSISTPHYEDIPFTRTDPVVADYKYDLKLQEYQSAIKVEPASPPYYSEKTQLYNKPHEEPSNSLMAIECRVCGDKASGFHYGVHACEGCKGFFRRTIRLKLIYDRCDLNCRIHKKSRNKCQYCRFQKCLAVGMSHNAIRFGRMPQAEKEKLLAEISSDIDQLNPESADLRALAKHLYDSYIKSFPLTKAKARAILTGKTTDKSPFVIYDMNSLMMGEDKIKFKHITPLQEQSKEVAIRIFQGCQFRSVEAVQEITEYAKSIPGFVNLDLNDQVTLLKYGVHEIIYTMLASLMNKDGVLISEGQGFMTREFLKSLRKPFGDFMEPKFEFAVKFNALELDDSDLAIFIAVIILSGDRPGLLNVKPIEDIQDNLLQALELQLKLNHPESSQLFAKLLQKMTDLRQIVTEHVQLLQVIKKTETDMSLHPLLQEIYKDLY", "test": "PPARg partial agonist activation, primary screen, cell-based, luciferase reporter, luminescence (AID 504452);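 also: Cos-1 cells carrying PPARgamma and a response element luciferase reporter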", "conditions": "at 5 µM, stronger effect = higher value; activation (% of full agonist control): measured here: relative to full agonist control", "note": "Activity calls are given as the source filed them. Rule as the data show it: active = activation above about 85%; inactive = the rest."}
{"smiles": "O=C(Cc1cccs1)N1CCCC(c2nc3c(nnn3Cc3ccc(F)cc3)c(=O)[nH]2)C1", "note": "(centres undefined)", "values": [{"measurement": "activation (% of full agonist control)", "value": 32.7, "unit": "%"}, {"measurement": "activation (% of partial agonist control)", "value": "72.5% (inactive)"}]}
{"smiles": "CC(=O)Nc1cccc(-n2c(=O)n(Cc3ccccc3)c(=O)c3[nH]cnc32)c1", "values": [{"measurement": "activation (% of full agonist control)", "value": 36.6, "unit": "%"}, {"measurement": "activation (% of partial agonist control)", "value": "81.1% (inactive)"}]}
{"smiles": "O=c1c(S(=O)(=O)c2ccc(Cl)cc2)cn(Cc2ccccc2)c2ccc(F)cc12", "values": [{"measurement": "activation (% of full agonist control)", "value": 38, "unit": "%"}, {"measurement": "activation (% of partial agonist control)", "value": "84.1% (inactive)"}]}
{"smiles": "COc1cc(CN2CCN(c3cccc(C)c3C)CC2)cc([N+](=O)[O-])c1O", "values": [{"measurement": "activation (% of full agonist control)", "value": 33.7, "unit": "%"}, {"measurement": "activation (% of partial agonist control)", "value": "74.7% (inactive)"}]}
{"smiles": "COc1ccc2c(c1)c(=O)c(C(=O)c1ccc(Cl)cc1)cn2CC(=O)Nc1ccc(F)cc1", "values": [{"measurement": "activation (% of full agonist control)", "value": 32, "unit": "%"}, {"measurement": "activation (% of partial agonist control)", "value": "70.9% (inactive)"}]}
{"smiles": "COc1ccc2nc(N3C(=O)C(O)=C(C(=O)c4ccco4)C3c3ccc(C)o3)sc2c1", "note": "(centres undefined)", "values": [{"measurement": "activation (% of full agonist control)", "value": 41.1, "unit": "%"}, {"measurement": "activation (% of partial agonist control)", "value": "91.1% (active)"}]}
{"smiles": "O=C(O)c1ccc(N2C(=O)CC(SC(=Nc3ccccc3)Nc3ccccc3)C2=O)cc1", "note": "(centres undefined)", "values": [{"measurement": "activation (% of full agonist control)", "value": 38.3, "unit": "%"}, {"measurement": "activation (% of partial agonist control)", "value": "84.7% (inactive)"}]}
{"smiles": "CC(C)C[C@H](NC(=O)N1CC(=O)Nc2ccccc21)C(=O)N[C@@H](Cc1c[nH]c2ccccc12)C(=O)O", "values": [{"measurement": "activation (% of full agonist control)", "value": 31.3, "unit": "%"}, {"measurement": "activation (% of partial agonist control)", "value": "69.4% (inactive)"}]}
{"smiles": "COC(=O)c1sc(N2C(=O)C(O)=C(C(=O)c3ccc(C)o3)C2c2ccc(F)cc2)nc1C", "note": "(centres undefined)", "values": [{"measurement": "activation (% of full agonist control)", "value": 29.9, "unit": "%"}, {"measurement": "activation (% of partial agonist control)", "value": "66.2% (inactive)"}]}
{"smiles": "COc1cccc(C2CC(=O)N3CN(c4ccccc4F)CSC3=C2C#N)c1", "note": "(centres undefined)", "values": [{"measurement": "activation (% of full agonist control)", "value": 31.6, "unit": "%"}, {"measurement": "activation (% of partial agonist control)", "value": "69.9% (inactive)"}]}
{"smiles": "O=C(NCCCn1ccnc1)C(=O)NCC(c1ccco1)N1CCN(c2ccccc2)CC1", "note": "(centres undefined)", "values": [{"measurement": "activation (% of full agonist control)", "value": 28.4, "unit": "%"}, {"measurement": "activation (% of partial agonist control)", "value": "62.9% (inactive)"}]}
{"smiles": "O=C(O)CC1=C(Nc2ccccc2)C(=O)N(c2ccccc2)C1c1ccc(F)cc1", "note": "(centres undefined)", "values": [{"measurement": "activation (% of full agonist control)", "value": 31, "unit": "%"}, {"measurement": "activation (% of partial agonist control)", "value": "68.7% (inactive)"}]}
